Here are results for 68 compounds from PubChem BioAssay AID602481 (Broad Institute, 2012).

A word on the inhibition: it is the change of the read-out against control, counted positive when it falls.

Molecules are shown by their SMILES. About 340 (0.094%) of roughly 360,000 compounds were called active. This is one part of a sample in which actives are shown more often than they occur. A number with no mark means an inactive call. No stated cut-off is given here; in the data, active means inhibition above about 40%; inconclusive means no clear call, values can overlap the other calls; inactive means below that.

The test system of the experiment is 7,8-diaminopelargonic acid synthase BioA (Mycobacterium tuberculosis). Description: M. tuberculosis BioA enzyme inhibitors, primary screen, biochemical, plate reader, single point, HTS (AID 602481). The conditions noted are these: purified M. tuberculosis BioA enzyme, at 9.99 µM, active compounds read high.
Regarding `C[C@H](CO)N1C[C@H](C)[C@@H](CN(C)CC2CCCCC2)Oc2ccc(NS(=O)(=O)c3cccs3)cc2CC1=O`, the inhibition was 3.51%. Consider `CC(C)NC(=O)Nc1ccc2c(c1)C(=O)N([C@H](C)CO)C[C@H](C)[C@@H](CN(C)S(C)(=O)=O)OCCCC[C@@H](C)O2`, for which the inhibition was -1.93%. For the compound `C[C@@H]1CN([C@H](C)CO)C(=O)Cc2cc(NC(=O)CCCCCC(=O)Nc3ccccc3N)ccc2O[C@H]1CN(C)S(=O)(=O)c1ccc(F)cc1`, the inhibition was 0.122%.

Take `COCCNC(=O)C[C@H]1CC[C@@H]2[C@H](COc3ccc(NC(=O)Nc4cccc(F)c4)cc3C(=O)N2C)O1`: the inhibition is 44.7% (active).

On to `CC(C)(C)[S@@](=O)N1Cc2cc(C(=O)N3CCCCC3)nc(-c3cccc(-c4cccc(C#N)c4)c3)c2[C@H]1CCO`, for which the inhibition was 0.956%. In the case of `Cc1ccccc1S(=O)(=O)N(C)C[C@@H]1OCc2ccccc2-c2c(n(C)c3ccccc23)C(=O)N([C@H](C)CO)C[C@H]1C` it was -1.26%; in that of `C[C@H](CO)N1C[C@H](C)[C@H](CN(C)Cc2cccc(C(=O)O)c2)Oc2ncc(-c3ccccc3F)cc2C1=O`, -3.23%. Regarding `CCC(=O)N1[C@H](CO)[C@@H]2c3ccccc3N(S(=O)(=O)c3ccccc3C)C[C@@H]21`, the inhibition was -6.45%.

For the compound `Cc1c(OC(C)C(=O)N[C@@H](Cc2ccccc2)C(=O)O)ccc2c3c(c(=O)oc12)CCCC3` (stereo partly drawn), the inhibition was 0.433%. In the case of `CNC(=O)C[C@H]1CC[C@H]2[C@@H](COc3ccc(NS(=O)(=O)c4ccc(F)cc4)cc3C(=O)N2C)O1` it was 6.78%; in that of `Cc1nc(=O)c(-c2ccccc2)c(C)n1-c1ccc(Br)cc1`, 42.7% (active).

With `C=CCn1c(SCc2cc(C(=O)OC)c(C)o2)nnc1-c1ccncc1`, the inhibition is 5.32%. For `C[C@H](CO)N1C[C@H](C)[C@@H](CN(C)C(=O)Cc2cccnc2)Oc2ncc(-c3ccncc3)cc2C1=O`, the inhibition was 5.57%. Regarding `COCC#Cc1cnc2c(c1)C(=O)N([C@H](C)CO)C[C@H](C)[C@H](CN(C)Cc1ccc(-c3ccccc3)cc1)O2`, the inhibition is -2.84%. Then `O=C(CSc1n[nH]c(-c2cccnc2)n1)Nc1ccnc2ccccc12`, with 46% (active). Then `COCC(=O)N1[C@H](CO)[C@@H](c2ccccc2)[C@H]1CN(C)C(=O)c1ccncc1`, with -4.1%; and `COc1ccc(S(=O)(=O)N(C)C[C@H]2Oc3c(NS(=O)(=O)c4ccc(F)cc4)cccc3C(=O)N([C@H](C)CO)C[C@H]2C)cc1`, with -2.2%. With `CN(C)CC(=O)Nc1ccc2c(c1)[C@H]1C[C@@H](CC(=O)NCc3ccc(Cl)cc3)O[C@@H](CO)[C@H]1O2`, the inhibition is 0.123%. In the case of `CC=Cc1ccc2n(c1=O)C[C@@H]1[C@@H](CO)[C@H](C(=O)N3CCc4ccccc4C3)N(C(=O)C3CCC3)[C@H]21` (mixture of isomers) it was 0.815%; in that of `C[C@@H](O)C#Cc1ccc2c(c1)O[C@@H](CN(C)Cc1cccnc1)[C@@H](C)CN([C@@H](C)CO)S2(=O)=O`, 5.8%.

As for `C=CCn1c(SCC(=O)NCCCO)nc2sc3c(c2c1=O)CCC3`, the inhibition is 2.06%. Then `CCCN(C)C[C@@H]1OCc2cnnn2CCCC(=O)N([C@H](C)CO)C[C@@H]1C`, with -0.996%. With `COc1cc(OC)cc(-c2nc3nc(C)c(CCC(=O)NCc4ccco4)c(C)n3n2)c1`, the inhibition was -1.9%. In the case of `C/C=C/c1ccc2c(c1)O[C@@H](CN(C)S(C)(=O)=O)[C@@H](C)CN([C@H](C)CO)S2(=O)=O` it was 3.09%; in that of `COc1ccc(NC(=O)Nc2cccc3c2O[C@H](CN(C)S(=O)(=O)c2cn(C)cn2)[C@H](C)CN([C@@H](C)CO)C3=O)cc1`, 1.78%; in that of `Cc1ccc(Cn2c(C)c3cnn(CC(=O)NCCN4CCOCC4)c(=O)c3c2C)cc1`, 11.4%. In the case of `CCN1[C@@H]2c3ccc(C4=CCCC4)c(=O)n3C[C@@H]2[C@@H](CO)[C@@H]1C(=O)NCc1ccccn1`, the inhibition was -3.69%. In the case of `CO[C@@H]1CN(C)C(=O)c2ccc(NS(=O)(=O)c3ccc(C)cc3)cc2OC[C@@H](C)N(Cc2nccs2)C[C@H]1C` it was -0.694%; in that of `O=C(CC1CC1)N1[C@@H]2CN(S(=O)(=O)c3ccc(F)cc3)c3ccccc3[C@@H]2[C@@H]1CO`, 3.83%; in that of `CCNC(=O)Nc1ccc2c(c1)C(=O)N(C)[C@@H]1CC[C@@H](CC(=O)NCCOC)O[C@@H]1CO2`, 0.346%. In the case of `COCc1cn(CC[C@H]2CC[C@@H](NC(=O)Nc3ccc(OC)cc3)[C@@H](CO)O2)nn1` it was 4.23%; in that of `Cc1c2cnn(CC(=O)NCc3ccccn3)c(=O)c2c(C)n1Cc1ccc(Cl)cc1`, 86.8% (active). Consider `O=C(CSc1n[nH]c(-c2cccnc2)n1)Nc1ccc(Cl)cc1`, for which the inhibition was 16.3%. Consider `COc1ccccc1-c1n[nH]nc1C1=CC(=O)CC(C)(C)C1`, for which the inhibition was -1.72%. In the case of `Cn1c(=O)c2c(nc(OCc3cccnc3)n2Cc2ccccc2)n(C)c1=O` it was 69.8% (active); in that of `C[C@H](CO)N1C[C@H](C)[C@@H](CN(C)Cc2ccccc2)Oc2ccc(NC(=O)CCCN(C)C)cc2C1=O`, -2.64%.

As to `C[C@H]1CCCCO[C@H](CN(C)C(=O)CCC(F)(F)F)[C@@H](C)CN([C@@H](C)CO)C(=O)c2cc(NC(=O)Cc3ccccc3)ccc2O1`, the inhibition was 1.33%.

As to `CCN1CCN(c2nc3c(c(=O)[nH]2)CCC3)CC1`, the inhibition was -4.22%. In the case of `CO[C@H]1CN(C)C(=O)c2ccc(NS(C)(=O)=O)cc2OC[C@@H](C)N(Cc2ccccc2)C[C@@H]1C` it was -2.35%; in that of `CC(C)NC(=O)N(C)C[C@@H]1Oc2ccc(NC(=O)CCCCCC(=O)Nc3ccccc3N)cc2C(=O)N([C@@H](C)CO)C[C@H]1C`, -2.93%. Turning to `C/C=C/c1cnc2c(c1)C(=O)N([C@H](C)CO)C[C@@H](C)[C@H](CN(C)Cc1cccc(C(=O)O)c1)O2`, the inhibition is 0.203%.

Regarding `COc1ccc(NC(=O)N(C)C[C@H]2OCCCC[C@@H](C)Oc3ccc(NC(=O)Nc4ccc5c(c4)OCO5)cc3C(=O)N([C@H](C)CO)C[C@@H]2C)cc1`, the inhibition is -1.28%. Then `CC(=O)N1[C@H](CO)[C@H]2c3ccccc3N(C(=O)c3ccc(F)cc3)C[C@H]21`, with -3.14%; and `CC(=O)Nc1ccccc1-c1cn(CC(=O)N2CCOCC2)nn1`, with -2.47%; and `CCn1c(SCc2cccc(C(=O)O)c2)nnc1-c1ccc(Cl)cc1`, with 1.6%.

Regarding `Cc1nc2nc(SCC(=O)NCc3ccco3)nn2c(C)c1Cc1ccccc1`, the inhibition was 45.5% (active). For the compound `O=C(C[C@@H]1C=C[C@@H](NC(=O)c2ccccn2)[C@@H](CO)O1)NCc1cc(F)cc(F)c1`, the inhibition was -2.07%. In the case of `CC(=O)CSc1nnc(CSc2ncccn2)n1C1CCCCC1`, the inhibition was 43.5% (active). `C[C@@H]1CN([C@@H](C)CO)C(=O)c2cc(/C=C/c3ccccc3)cnc2O[C@@H]1CN(C)C(=O)CN(C)C`: the inhibition was -0.866%. On to `C[C@@H]1CN([C@@H](C)CO)C(=O)c2cccc(NS(=O)(=O)c3ccc(F)cc3)c2O[C@H]1CN(C)S(=O)(=O)c1cccs1`, for which the inhibition is -1.23%. In the case of `CN(C)C(=O)C[C@H]1C[C@H]2c3cc(NC(=O)Nc4ccc(C(F)(F)F)cc4)ccc3O[C@H]2[C@@H](CO)O1` it was -0.072%. Regarding `COCC(=O)Nc1ccc2c(c1)OC[C@@H](C)N(Cc1ccccn1)C[C@H](C)[C@@H](OC)CN(C)C2=O`, the inhibition is -0.629%. Regarding `Cc1cc(C(=O)Nc2cccc3c2O[C@@H](CN(C)Cc2ccc4c(c2)OCO4)[C@@H](C)CN([C@@H](C)CO)C3=O)n(C)n1`, the inhibition is -2.65%. Regarding `Cc1ccc(S(=O)(=O)N(C)C[C@@H]2Oc3c(NC(=O)NC(C)C)cccc3C(=O)N([C@H](C)CO)C[C@H]2C)cc1`, the inhibition is -1.17%. Then `CC(C)n1cnc2c(NCc3ccccc3)cc(OCC3CCN(C)CC3)cc21`, with 5.28%; and `O=C(C[C@@H]1C=C[C@@H](NC(=O)C2CC2)[C@H](CO)O1)NCCCN1CCOCC1`, with -6.18%; and `CNC(=O)C[C@H]1CC[C@@H]2[C@H](COc3ccc(NC(=O)Nc4cccc(F)c4)cc3C(=O)N2C)O1`, with 32%. For `CCCN1[C@H](C(=O)NCC)[C@@H](CO)[C@@H]2Cn3c(ccc(C4=CCCC4)c3=O)[C@@H]21`, the inhibition is -0.389%. In the case of `C=CCOc1nc2c(c(=O)n(C)c(=O)n2C)n1Cc1ccc(Cl)cc1Cl` it was -1.57%; in that of `CC(C)Oc1ccc(Cc2n[nH]c(=S)n2Cc2ccccc2)cc1Cl`, 0.831%.

In the case of `COc1cc(-c2n[nH]c(=S)n2Cc2ccccc2)cc(OC)c1OC`, the inhibition is 69.8% (active). In the case of `CN1C(=O)c2cc(NC(=O)Nc3ccccc3F)ccc2OC[C@H]2O[C@@H](CC(=O)Nc3cccc(Cl)c3)CC[C@@H]21` it was 4.99%; in that of `CCc1c(C)nc(N2CCN(Cc3ccccc3)CC2)[nH]c1=O`, -0.075%.

As to `CC(=O)c1ccc(N2Cc3ccccc3C2)cc1`, the inhibition was 10.6%. Then `CO[C@@H](CN(C)S(=O)(=O)c1ccccc1)[C@@H](C)CN(Cc1ccccc1Cl)[C@H](C)CO`, with -0.143%; and `O=C(C[C@H]1CC[C@H](NC(=O)c2ccc3c(c2)OCO3)[C@H](CO)O1)NCc1ccc(Oc2ccccc2)cc1`, with 2.15%. With `CN1C(=O)c2cc(NS(=O)(=O)c3ccc(F)cc3)ccc2OC[C@@H]2O[C@@H](CC(=O)O)CC[C@H]21`, the inhibition was 0.387%. As to `C[C@H]1CN([C@@H](C)CO)C(=O)c2cc(C3=CCCC3)cnc2O[C@@H]1CN(C)Cc1cccnc1`, the inhibition is 4.42%.
